{"source": "ChEMBL document CHEMBL4513216", "about": "“Probing the Open Global Health Chemical Diversity Library for Multistage-Active Starting Points for Next-Generation Antimalarials” (ACS Infect Dis, 2020)", "note": "The campaign covered roughly 65,000 compounds. About 2,100 (3.2%) showed an effect of 50% or more. The median lay at about -52%. The list comes from a sample in which strong results are over-represented; it also holds similar structures and randomly drawn compounds."}
{"test_system": "Plasmodium falciparum", "assay": "Screen against P. falciparum Asexual Blood Stage (ABS), at 5uM", "format": "functional, Dd2", "details": "tested at 5 uM", "units": {"INHIBITION": "%"}}
{"smiles": "Cc1nc2c(c(NCCCN3CCOCC3)n1)CCN(C)C2", "INHIBITION": -73.4}
{"smiles": "c1ccc(COc2cccc(CNC3CCc4ncnn4C3)c2)cc1", "note": "(centres undefined)", "INHIBITION": 24.8}
{"smiles": "COc1ccc(-c2n[nH]c(C)c2CC(=O)NCC2CCOCC2)cc1", "INHIBITION": 6.29}
{"smiles": "CN(C)C1(CNC(=O)CC=Cc2ccc(F)cc2)CCOCC1", "INHIBITION": 57.5}
{"smiles": "O=C1CCC2(CCCN(C(=O)c3cccnc3)CC2)N1", "note": "(centres undefined)", "INHIBITION": -40.9}
{"smiles": "Cc1cccc(C(=O)N2C[C@@H](OCc3cccnc3)[C@H]3OCCC[C@@H]32)n1", "INHIBITION": -103}
{"smiles": "CCNC(=O)CCN1CCCC1c1cccc2c1OCCO2", "note": "(centres undefined)", "INHIBITION": 52.7}
{"smiles": "CN(C)CC1(O)CCCN(C(=O)CCn2cc(Cl)cn2)C1", "note": "(centres undefined)", "INHIBITION": -101}
{"smiles": "COCc1ccccc1CNC(=O)CN1CCCC1c1noc(C)n1", "note": "(centres undefined)", "INHIBITION": 51.2}
{"smiles": "Cc1cc(C)n(CC2CN(CCOc3ccc(C#N)cc3)CCO2)n1", "note": "(centres undefined)", "INHIBITION": -114}
{"smiles": "CN(C)C(=O)[C@@]12CCO[C@@H]1CCN(Cc1ccc3c(c1)OCO3)C2", "INHIBITION": -52.2}
{"smiles": "N[C@@H]1c2ccccc2C2(CCN(c3cc(C(F)(F)F)ccn3)CC2)[C@H]1O", "INHIBITION": -15.6}
{"smiles": "CS(=O)(=O)N1CC[C@H]2O[C@H](C(=O)NCCc3ccccn3)CC[C@H]21", "INHIBITION": -48.2}
{"smiles": "CN(C)CC(=O)N1C[C@@H]2CC[C@H](Oc3ccccc3Cl)[C@@H]2C1", "INHIBITION": 63.7}
{"smiles": "CCC1=N[C@@]2(CC[C@@H]3CN(Cc4ccc(F)cc4)C[C@@H]32)C(=O)N1C", "INHIBITION": 40.2}
{"smiles": "OCc1cc2ccccc2nc1N1CCCCC1", "INHIBITION": -56.3}
{"smiles": "Fc1ccc(OCCNC2CCN(Cc3ccccn3)CC2)c(F)c1", "INHIBITION": 69.8}
{"smiles": "Cc1ccc2ncccc2c1CN1CC[C@H](N(C)C)[C@H](CCC(=O)O)C1", "INHIBITION": -3.92}
{"smiles": "CCn1nc(C)c2c1cnn2CCNS(=O)(=O)c1cccs1", "INHIBITION": -54.4}
{"smiles": "CCCn1ncc(CN2C[C@@H]3CCCN3C[C@H]2CCSC)c1C", "INHIBITION": -62.1}
{"smiles": "N#Cc1cnc(NCCCN2C(=O)COc3ccccc32)c(Cl)c1", "INHIBITION": -73.7}
{"smiles": "CCN(CC)CCn1cnc(-c2ccccc2)c1-c1ncc[nH]1", "INHIBITION": -46.8}
{"smiles": "C[C@@H]1CN(C2(C(=O)N3CCNCC3)Cc3ccccc3C2)C[C@H](C)O1", "INHIBITION": 63.4}
{"smiles": "CC[C@H]1CN(C(=O)c2ccc(-n3cnnc3)nc2)CC[C@@]1(C)O", "INHIBITION": -129}
{"smiles": "CN(Cc1ccncc1)Cc1nccn1Cc1ccccc1", "INHIBITION": -37.9}
{"smiles": "CCc1cccc(N2CCC(NC(=O)c3ccoc3C)CC2)c1", "INHIBITION": -16.9}
{"smiles": "Cc1cc(CN2C[C@@H]3CC[C@H]2CN(C2Cc4ccccc4C2)C3)on1", "INHIBITION": 62.7}
{"smiles": "c1ccc(N2CCCC2)c(NCc2ccncc2)c1", "INHIBITION": -27.2}
{"smiles": "CC(C)c1nnc(NC(=O)NCc2cccnc2NCCN(C)C)s1", "INHIBITION": -89.9}
{"smiles": "CCSc1cncc(N2CCC(NC(=O)C3CCCCC3)CC2)n1", "INHIBITION": -11.6}
{"smiles": "c1ccc2oc(CCCN3CCCC3c3noc(C4CC4)n3)nc2c1", "note": "(centres undefined)", "INHIBITION": -21.2}
{"smiles": "CS(=O)(=O)NC(=O)c1ccn(-c2ccccc2Cl)n1", "INHIBITION": -38.1}
{"smiles": "NC(=O)c1ccccc1Oc1cccc(C2CCCNC2)n1", "note": "(centres undefined)", "INHIBITION": 55.8}
{"smiles": "Cn1cc(C(=O)NCc2cn3c(n2)CN(C2CCOCC2)CC3)cn1", "INHIBITION": -26.8}
{"smiles": "CC(C)c1ncc2c(n1)CN(CC(=O)Nc1ccncc1)CC2", "INHIBITION": -23.6}
{"smiles": "Cc1cc(C)nc(NCCC(=O)Nc2ccc(Cn3cncn3)cc2)n1", "INHIBITION": -92}
{"smiles": "CS(=O)(=O)N1CCC(c2nc3ccc(-c4cccc(F)c4)cn3n2)CC1", "INHIBITION": -44.9}
{"smiles": "CN(C)CC1CSCCCN1S(=O)(=O)c1ccc(C(F)(F)F)cc1", "note": "(centres undefined)", "INHIBITION": 60.7}
{"smiles": "CN1CC(c2ccccc2)CC2(CCN(C(=O)c3ccccc3)CC2)C1", "note": "(centres undefined)", "INHIBITION": 18.1}
{"smiles": "N#Cc1cn(C2CC2)c(=O)n(CC(O)c2ccccc2C(F)(F)F)c1=O", "note": "(centres undefined)", "INHIBITION": 51}
{"smiles": "CS(=O)(=O)N1CCC(c2ccncn2)CC1", "INHIBITION": -94.7}
{"smiles": "c1ncc2c(n1)CN(Cc1nc(-c3ccsc3)no1)CC2", "INHIBITION": -41.7}
{"smiles": "CN(C)CCN1CCO[C@H]2CN(Cc3cnn(C)c3)C[C@H]21", "INHIBITION": -88.4}
{"smiles": "O=C(c1ccc(Cl)cc1)N1CCC(N2CCNC2=O)CC1", "INHIBITION": -169}
{"smiles": "Cc1cc(C)cc(CNc2ccc(C(=O)NC(C)CO)cc2)c1", "note": "(centres undefined)", "INHIBITION": -96.7}
{"smiles": "CCc1cnc(N)nc1NCCn1cc(Cl)cn1", "INHIBITION": 55.4}
{"smiles": "CCOCCN1CCN(C=C2NN=C(c3occc3C)O2)CC1", "INHIBITION": -7.75}
{"smiles": "COc1ccc2c(c1)ncn2C[C@]1(O)CCCN2CCCC[C@@H]21", "INHIBITION": -42.3}
{"smiles": "CNc1nc(CNC(=O)Nc2cccc(CSC)c2)cs1", "INHIBITION": 28.7}
{"smiles": "CC1CCC(n2cc3nc(N)[nH]cc-3c2=O)CC1", "note": "(centres undefined)", "INHIBITION": -68.9}
{"smiles": "Cn1cnc2c1CCN(CC(O)c1ccc3c(c1)OCCO3)C2", "note": "(centres undefined)", "INHIBITION": -106}
{"smiles": "Cc1nnc(-c2cccc(N3CCC(NC(C)CC(C)C)CC3)c2)s1", "note": "(centres undefined)", "INHIBITION": -15.1}
{"smiles": "CC1=C(c2ccc(Cl)cc2)S(=O)(=O)N=C1N1CCc2ccccc21", "INHIBITION": -35.6}
{"smiles": "Cc1cnn(CCNCc2ccccc2OCc2ccncc2)c1", "INHIBITION": 40.5}
